This note sets out measurements from PMC4336329 (PLoS ONE, 2015).

Each structure is given as a SMILES string. Out of some 310,000 compounds screened, about 14,000 (4.5%) showed an effect of 50% or more. The effect is printed as a negative number. Only a selection was taken, and strong results are over-represented in it overall.
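Note: peak tail current of the secondary pulse compared with the same well before compound.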

The target of the experiment is human ether-à-go-go-related gene (hERG) potassium channel (human, UniProt Q12809). Nature of the experiment: primary screen, population patch clamp on CHO cells stably expressing hERG; higher = less effect of the substance.
Chain of human ether-à-go-go-related gene (hERG) potassium channel (Q12809 whole entry, looked up): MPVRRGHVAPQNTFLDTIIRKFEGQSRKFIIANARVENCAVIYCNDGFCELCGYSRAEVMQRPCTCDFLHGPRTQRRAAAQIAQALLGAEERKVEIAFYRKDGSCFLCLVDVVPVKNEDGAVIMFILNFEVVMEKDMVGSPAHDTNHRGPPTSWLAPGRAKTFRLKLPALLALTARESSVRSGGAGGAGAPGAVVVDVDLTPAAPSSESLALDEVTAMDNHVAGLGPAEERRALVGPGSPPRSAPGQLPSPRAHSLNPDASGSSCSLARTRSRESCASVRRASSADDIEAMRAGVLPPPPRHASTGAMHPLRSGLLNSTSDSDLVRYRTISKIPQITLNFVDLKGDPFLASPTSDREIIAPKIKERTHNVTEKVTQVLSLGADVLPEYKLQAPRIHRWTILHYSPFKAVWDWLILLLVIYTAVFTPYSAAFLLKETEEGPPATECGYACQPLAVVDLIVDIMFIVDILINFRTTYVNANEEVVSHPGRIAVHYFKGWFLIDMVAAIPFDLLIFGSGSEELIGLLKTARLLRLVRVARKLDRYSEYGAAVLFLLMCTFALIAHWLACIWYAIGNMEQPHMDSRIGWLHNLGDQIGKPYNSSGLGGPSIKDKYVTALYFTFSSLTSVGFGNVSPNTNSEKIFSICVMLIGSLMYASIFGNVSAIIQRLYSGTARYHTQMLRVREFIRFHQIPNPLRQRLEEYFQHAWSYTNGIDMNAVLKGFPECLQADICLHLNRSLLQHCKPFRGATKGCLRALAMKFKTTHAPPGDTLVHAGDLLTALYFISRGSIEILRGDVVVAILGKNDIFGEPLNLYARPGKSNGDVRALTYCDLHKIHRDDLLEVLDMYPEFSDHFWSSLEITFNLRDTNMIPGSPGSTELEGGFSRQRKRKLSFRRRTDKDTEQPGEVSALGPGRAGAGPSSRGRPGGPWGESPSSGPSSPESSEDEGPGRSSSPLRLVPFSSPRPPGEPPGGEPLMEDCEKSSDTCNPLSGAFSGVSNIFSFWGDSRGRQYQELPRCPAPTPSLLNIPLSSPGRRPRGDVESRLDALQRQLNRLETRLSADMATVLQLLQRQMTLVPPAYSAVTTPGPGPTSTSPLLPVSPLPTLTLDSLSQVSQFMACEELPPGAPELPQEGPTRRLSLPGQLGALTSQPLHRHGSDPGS
As for `COc1ccc2[nH]c(C(=O)N3CCC(CO)(Cc4cccc(C(F)(F)F)c4)CC3)c(C)c2c1`, the “hERG current change (%, negative = inhibition) at 10uM” value is 7.98%.
Take `Cc1cc(C)c2nc(N3CCC(C(=O)NCCCN4CCCC4=O)CC3)sc2c1`: the “hERG current change (%, negative = inhibition) at 10uM” value was -25.5%.
To `O=C(c1ccc(Cl)c(S(=O)(=O)N2CCCC2)c1)N1CCCC(C(F)(F)F)C1` (stereo not shown) belongs -18.1%; to `COc1ccc(C2c3ccc(O)cc3Oc3ncn(Cc4ccco4)c(=N)c32)cc1` (stereo not shown), -71.9%.
To `O=C(NCCNc1ccc2ccccc2c1)c1cccn2c(=O)c3sccc3nc12` belongs -6.94%; to `Cc1csc(NC(=O)c2ccccc2)n1`, 16.8%.
For the compound `Cc1nc(-c2ccncc2)nc(NCCNc2ncccc2C(F)(F)F)c1Cl`, the “hERG current change (%, negative = inhibition) at 10uM” value was 6.57%.
Take `O=C(Oc1ccccc1)Oc1ccc2c(c1)oc(=O)c1ccccc12`: the “hERG current change (%, negative = inhibition) at 10uM” value came out at 16.9%.
As for `CCOc1cccc(-c2cc(=O)[nH][nH]2)c1`, the “hERG current change (%, negative = inhibition) at 10uM” value is 1.58%.
Turning to `Cc1ccc(/C=C/c2nnc(-c3ccc(C)cc3)o2)cc1`, the “hERG current change (%, negative = inhibition) at 10uM” value is recorded as 11.3%.
Take `CC(=O)N1CCCN(Cc2cn(-c3ccc(C)cc3)nc2-c2cccc(C)c2)CC1`: the “hERG current change (%, negative = inhibition) at 10uM” value is on record as -43%.
The value for `CCOC(=O)C1=C(CN2CCN(C(=O)c3ccco3)CC2)NC(=O)NC1c1ccc(OC)cc1` (stereo not shown) was -64.9%; that for `CCOCCCNC(=S)N1CCN(C(=O)C(=O)Nc2ccc(C(=O)OC)cc2)CC1` was -40.6%; that for `CCc1cc(=O)oc2cc(C)cc(OCC(=O)NCc3cccnc3)c12` was -31.5%.
To `Cc1ccc(C)c(NC(=S)NCCN(C2CCCCC2)C2CCCC2)c1` belongs -68.5%; to `O=C(Nc1cc([N+](=O)[O-])ccc1N1CCOCC1)c1ccco1`, -25.6%.
For the compound `CCOc1ccc(N2CC(O)(c3ccc(F)cc3)[N+]3=C2CCCC3)cc1.[Br-]` (stereo not shown), the “hERG current change (%, negative = inhibition) at 10uM” value is reported as -71.6%.
Regarding `Cc1nc2n(c(=O)c1CCN1CCC(c3noc4cc(F)ccc34)CC1)CCCC2`, the “hERG current change (%, negative = inhibition) at 10uM” value is recorded as -68%.
The value for `CCCCCN(C(=O)CCC(=O)OCc1ccc(C(C)(C)C)cc1)c1c(N)n(CCCC)c(=O)[nH]c1=O` was -8.09%; that for `O=C(COC(=O)CCCN1C(=O)c2ccccc2C1=O)Nc1ncc(Cl)cc1Cl` was -9.74%; that for `O=C(Nc1ccc(Cl)c(Cl)c1)NC1CCS(=O)(=O)C1` (stereo not shown) was -8.07%.
The value for `O=C(O)C(=O)O.O=C(c1ccccc1)c1ccc(OCCOCCN2CCN(Cc3ccccc3)CC2)cc1` was -78.9%; that for `N#CCc1c(C#N)c(N)nc(N2CCN(c3ccc(F)cc3)CC2)c1C#N` was -63.9%; that for `Cc1nonc1OCCCNc1ccc([N+](=O)[O-])cc1Cl` was 9.59%.
The value for `CCOc1ccc(N(C)S(=O)(=O)c2ccc3[nH]cc(C(=O)NCCCOC)c(=O)c3c2)cc1` was 3.51%; that for `C=CCOc1ccc(CN(C)C(=O)C2CCCO2)cc1` (stereo not shown) was 2.34%; that for `Cc1cccc(Nc2nc(NCc3ccco3)c3ccccc3n2)c1.Cl` was -12.2%.
Take `Cl.OC(COCc1ccc(Cl)cc1)CN1CCN(c2ccccn2)CC1` (stereo not shown): the “hERG current change (%, negative = inhibition) at 10uM” value is given as -66.4%.
For the compound `Cc1ccc(NC(=O)c2ccc(Cl)c(S(=O)(=O)N3CCCC3)c2)nc1`, the “hERG current change (%, negative = inhibition) at 10uM” value is -8.97%.
Take `CC1c2[nH]c3ccccc3c2CCN1S(C)(=O)=O` (stereo not shown): the “hERG current change (%, negative = inhibition) at 10uM” value was found to be 3.54%.
To `O=C(Nc1ccccc1N1CCN(C(=O)c2ccccc2)CC1)c1cc2ccccc2o1` belongs 9.86%; to `CCN(CC)S(=O)(=O)c1ccc(OC)nc1`, 10.4%; to `Brc1ccc2ncnc(NCc3cccnc3)c2c1`, -60.2%.
The value for `CC(=O)c1cccc(CN2CCN(Cc3ccccc3)C(CCO)C2)c1` (stereo not shown) was -1.84%; that for `CN1CCc2ccc(NC(=O)c3ccc(C(F)(F)F)cc3)cc2C1` was -53.8%.
Consider `Cc1ccc(C(=O)N2CCCC(C(=O)c3ccc(Oc4ccccc4)cc3)C2)cn1` (stereo not shown), for which the “hERG current change (%, negative = inhibition) at 10uM” value is listed as -41%.
To `CC(C)N(C(=O)CSc1nc2ccccc2n1Cc1ccc(F)cc1)C(C)C` belongs -27.3%; to `CN1CC(=O)N=C1N`, 8.56%.
For `COc1cc(/C=N/NC(=O)NC23CC4CC(CC(C4)C2)C3)ccc1O`, the “hERG current change (%, negative = inhibition) at 10uM” value is recorded as -34.3%.
To `CCC(=O)N1CCN(c2ccccc2NC(=O)Cc2ccccc2)CC1` belongs -29.1%.
The value for `Cc1cccc(N2CCN(C(=O)Cc3cn(C)c4ccccc34)CC2)c1C` was -7.32%.
With `CCc1ccccc1NC(=S)N(CCN(C)C)Cc1cccs1`, the “hERG current change (%, negative = inhibition) at 10uM” value is -22.4%.
To `O=c1c2ccccc2nc2n1C(CSCc1cccc(C(F)(F)F)c1)CS2` (stereo not shown) belongs -23.4%; to `O=C(Nc1ccc(F)cc1)C(c1ccccc1)N1CCN(CC(=O)N2CCOCC2)CC1` (stereo not shown), -52.1%.
To `COc1ccc(CN2CC(C(N)=O)Oc3ccccc32)cc1F` (stereo not shown) belongs 3.16%.
The value for `Cc1occc1C(=O)NNS(=O)(=O)c1ccc([N+](=O)[O-])cc1` was 10.5%; that for `Cc1ccc(C(=O)NC(=S)Nc2ccc(-c3cc4ccccc4oc3=O)cc2)c(C)c1` was 27.1%; that for `Cc1ccc(NS(=O)(=O)c2ccc(-n3cccn3)cc2)c(C)c1` was 22.8%.
Take `CC(=O)N1CCN(CC(C)(C)NS(=O)(=O)c2ccc(C)cc2)CC1`: the “hERG current change (%, negative = inhibition) at 10uM” value amounted to 7.76%.
The value for `CCN1C(=O)[C@H]2[C@@H](c3ccc(-c4ccc(OC)cc4)cc3)N[C@@](Cc3ccccc3)(C(=O)OC)[C@H]2C1=O.O=C(O)C(F)(F)F` was 3.09%.
The value for `COc1ccc(CCNC(=O)/C(=C/c2cccnc2)NC(=O)c2ccccc2)cc1` was -47.2%; that for `CN1CCN(c2nc3c(c(=O)[nH]c(=O)n3C)n2Cc2cccc(Br)c2)CC1` was -53.5%.
